Assay outcomes (PubChem)
ROMK mod = modulates human ROMK potassium channel activity | P48048 | Tet-inducible ROMK, thallium flux fluorescence; actives lie on both sides | B-score at 10 µM | 130,000 compounds, 2% hits;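 active = signal ratio slope over the read window, or its plate-corrected B-score, at least 3 SD from the plate mean, either direction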;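 also: B-score of the F/F0 ratio slope over 7 to 12 s after thallium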
Target sequence (P48048 whole entry, looked up): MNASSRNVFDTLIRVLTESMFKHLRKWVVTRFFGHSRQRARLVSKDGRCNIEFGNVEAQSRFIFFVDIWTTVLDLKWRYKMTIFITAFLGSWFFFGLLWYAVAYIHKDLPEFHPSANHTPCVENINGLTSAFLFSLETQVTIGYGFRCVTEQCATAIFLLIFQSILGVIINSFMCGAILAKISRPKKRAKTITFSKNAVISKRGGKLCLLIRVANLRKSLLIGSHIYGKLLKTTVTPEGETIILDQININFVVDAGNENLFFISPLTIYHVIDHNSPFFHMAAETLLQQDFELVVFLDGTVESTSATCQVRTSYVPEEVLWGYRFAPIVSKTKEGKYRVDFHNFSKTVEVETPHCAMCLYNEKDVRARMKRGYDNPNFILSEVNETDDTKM
WT yeast gro inh = growth inhibition of WT yeast, mitochondrial fusion screen. mitochondrial fusion phenotypic screen, WT strain. inhibition, % at 10 µM. 190,000 compounds, 2.1% hits. AID 1362; in the data active = inhibition above about 58%; tested in S. cerevisiae
L major viab = reduces viability of Leishmania major promastigotes | resazurin fluorescence viability | inhibition, % at 10 µM | 200,000 compounds, 9% hits | AID 1063; in the data active = inhibition above about 50%;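 also: promastigotes grown with compound for 44 hours at 28 °C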
Cl transport mod = modulators of human KCC2 chloride dependent transport. Q9H2X9. KCC2 cells, thallium flux FluoZin-2 fluorescence. B-score of Tl+ flux slope (higher = more flux/activation; lower = inhibition) at 10 µM. 190,000 compounds, 2.2% hits. AID 1456;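 active = thallium flux slope and its plate-corrected score both differing from the plate sample mean at a set confidence after two filtering rounds, in either direction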;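 also: slope of fluorescence scaled to starting intensity during 10 to 20 s after thallium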
m-calpain inh = inhibitors of pig calpain II | 220,000 compounds, 0.37% hits | purified calpain II, fluorogenic peptide substrate, 30 min | inhibition, % at 16 µM;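 active = inhibition above about 50%, limit read from the data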
KCC2 secondary = confirmation of human KCC2 transport modulators; shares compounds with Cl transport mod; HEK293-KCC2, thallium flux, FluoZin2 fluorescence; active compounds read high; normalised thallium flux (F/F0 slope) at 10 µM; 3,700 compounds, 15% hits; AID 1713;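 active = thallium flux slope above the same plate's solvent-only control mean plus 3 SD; inconclusive = the two replicate wells disagree; inactive = no significant difference from solvent-only control wells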
KCC2 bumet counter = thallium flux despite bumetanide block in KCC2 cells, secondary assay 3. 3,700 compounds, 49% hits. normalized thallium flux at 10 µM. shares compounds with Cl transport mod. HEK293-KCC2 + bumetanide/ouabain, thallium flux FluoZin2; active compounds read high;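 active = thallium entry rate above the same plate's blocked-transporter control wells by more than 3 SD; inconclusive = the two repeat wells disagree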;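 also: raw slope of fluorescence over initial fluorescence between 10 and 20 s after thallium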
KCC2 secondary2 = KCC2 (human) modulation, second secondary assay; shares compounds with Cl transport mod; HEK293-KCC2, thallium flux FluoZin2 fluorescence; actives lie on both sides; F/F0 rise rate, 10–20 s post-thallium; 3,700 compounds, 23% hits; normalized thallium flux at 10 µM;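 active = thallium flux slope more than 3 SD above or below the plate's solvent-only control mean, mostly below; inconclusive = the two repeat wells disagreed; inactive = no significant shift from solvent-only controls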;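 also: raw slope with 0.1% DMSO as baseline and bumetanide as block control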
HEK counter1 = acts in parental HEK cells, KCC2 counter-screen | shares compounds with Cl transport mod | HEK293 parental cells, thallium flux FluoZin2, ouabain; baseline-ratio fluorescence slope, 10–20 s after thallium | thallium flux rate (normalised fluorescence) at 10 µM | 3,700 compounds, 46% hits | AID 1716;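 active = thallium flux rate significantly above the same plate's solvent-only control wells, beyond their mean plus 3 SD; inconclusive = the two replicate wells gave conflicting results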
KCC2 retest ouab = confirmation of human KCC2 modulators with ouabain; HEK293-KCC2, thallium flux FluoZin2 fluorescence; bidirectional: low = inhibitor, high = activator; shares compounds with Cl transport mod; 3,700 compounds, 48% hits; AID 1717; raw Tl+ flux slope (below DMSO = inhibition, above = activation) at 10 µM;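 active = thallium flux slope beyond 3 SD from same-plate DMSO control mean in most replicates, usually higher, sometimes lower; inconclusive = repeat tests gave conflicting results; inactive = no significant difference from controls in most replicates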;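 also: slope of initial-normalized fluorescence between seconds 10 and 20 after thallium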
HEK293 Tl flux2 = counter-screen for KCC2 modulators: effect in parental HEK293 cells | shares compounds with Cl transport mod | thallium flux FluoZin-2 fluorescence slope | thallium flux slope at 10 µM | 3,700 compounds, 33% hits | AID 1718;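 active = thallium flux slope above the same plate's solvent-control mean plus 3 SD in both duplicate wells; inconclusive = duplicate wells that disagreed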;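 also: run without ouabain in cells lacking the KCC2 cotransporter; slope of fluorescence scaled to its starting value between 10 and 20 s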
The depositor's hits bear a star; i = inactive; ? = inconclusive; nt = not tested or not shown. The list is not random: actives were taken first. Their share in the collection is about 12%.

SMILES	ROMK mod	WT yeast gro inh	L major viab	Cl transport mod	m-calpain inh	KCC2 secondary	KCC2 bumet counter	KCC2 secondary2	HEK counter1	KCC2 retest ouab	HEK293 Tl flux2
Oc1cc2ccccc2cc1-c1n[nH]c(=S)n1Cc1ccco1	-0.708	-4.1	-10.4	8.86*	-74.3	0.00915	0.0226*	0.0298	0.0131*	?	0.00978
Cc1ccc(NC(=O)CN(c2ccccc2)S(=O)(=O)N(C)C)cc1C	-0.0601	17.7	-5.6	0.196	21.1	nt	nt	nt	nt	nt	nt
O=c1c(-c2cnn(-c3ccccc3)c2)coc2cc(O)ccc12	0.545	14.2	96.3*	-4.06*	-280.2	0.00707	0.00593*	0.0258*	0.00756	?	0.0111
CSCCC1NC(=O)N(CC(=O)Nc2ccc(Br)cc2Br)C1=O (configuration not stated)	nt	nt	nt	0.672	-24.1	nt	nt	nt	nt	nt	nt
COc1ccc(N(C(C)=O)c2nc(C)cc(C)c2C#N)c(OC)c1	0.35	8.6	-5.5	-0.856	18.4	nt	nt	nt	nt	nt	nt
CN(C(=O)CSc1nc2ccccc2n1CCc1ccccc1)C1CCS(=O)(=O)C1 (configuration not stated)	nt	-19.6	3.1	9.45*	25.0	0.00724	0.0149*	0.0306	0.0113*	?	0.0138*
CC(C)(C)c1ccc(C(=O)NC(=S)NCc2cccnc2)cc1	-1.25	53.4	11.8	3.36	27.8	nt	nt	nt	nt	nt	nt
CCc1nnc(NC(=O)CSc2ncnc3scc(-c4ccc(C)cc4)c23)s1	nt	-10.7	-8.0	2.06	-3.1	nt	nt	nt	nt	nt	nt
Cc1ccc(S(=O)(=O)N2CCN(C(=O)CCC(=O)NCCc3ccc(F)cc3)CC2)cc1	-0.133	0.4	-3.8	0.41	8.3	nt	nt	nt	nt	nt	nt
CC(C)(C)C1CCc2onc(C(=O)Nc3cccnc3)c2C1 (configuration not stated)	nt	43.5	37.3	6.46*	-58.0	0.00677	0.00454	0.0297	0.00806	0.0191	0.0106
O=C(O)CCn1c(SCc2cccc3ccccc23)nc2ccccc21	-0.934	11.2	4.7	-8.69*	-36.1	?	0.00654	0.0224*	0.00663	0.0155*	0.00971
O=C(COc1ccccc1)Nc1nnc(-c2ccc(Cl)s2)o1	nt	56.6	-1.0	nt	-89.5	0.0142*	0.0219*	0.0307	0.0122*	0.0248	0.0121*
N/C(=N\OC(=O)c1cccc2ccccc12)c1ccncc1	nt	nt	nt	-0.00299	-8.5	nt	nt	nt	nt	nt	nt
COc1ccc(OCCNc2cc(N3CCOCC3)ccc2[N+](=O)[O-])cc1	nt	5.0	6.3	-4.74*	92.5*	0.0083	0.00611	0.0338	0.00742	0.0211	0.0105
CC(=O)NCC(=O)N(C)C(C(=O)Nc1ccc(C(C)C)cc1)c1ccccc1 (configuration not stated)	0.0172	6.5	23.3	nt	-8.3	nt	nt	nt	nt	nt	nt
NNC(=S)Nc1ccc(C(F)(F)F)cc1Cl	nt	nt	nt	16.2*	-17.6	0.0107	0.03*	0.0353	0.02*	0.0261	0.0142*
Cc1ccsc1/C=N\NC(=O)c1ccc2c(c1)OCO2	nt	-47.8	-3.4	5.91*	1.1	0.00656	0.00635*	0.0272	0.0107*	0.0196	?
O=C(c1ccco1)N1CCN(C(=O)C2CC(c3ccc(Cl)cc3)=NO2)CC1 (configuration not stated)	nt	15.4	-3.2	-0.351	19.6	nt	nt	nt	nt	nt	nt
CN1C(C(=O)NCc2ccccc2)CC2Cn3c(nc4cc(Cl)c(Cl)cc43)C21 (configuration not stated)	nt	nt	nt	-3.2*	-18.4	0.0168	0.00452	0.0225*	0.00703	0.0136	0.0101
CCCCOc1ccc(Cc2c(COCC)[nH]c(=S)[nH]c2=O)cc1	-0.591	-7.0	2.0	14.7*	-0.6	?	0.0994*	0.0427*	0.0261*	0.0529*	0.0283*
N#Cc1nc(COc2ccccc2F)oc1NCCc1ccccc1	0.0687	32.8	3.7	nt	9.7	0.00534	?	0.0248*	0.00643*	0.0141*	0.0103
Cc1ccc(NC(=O)COC(=O)c2ccc3c(c2)NC(=O)C2CCCN32)cc1C (configuration not stated)	nt	17.6	-2.7	0.0473	i	nt	nt	nt	nt	nt	nt
CN(c1ccccc1)c1cc(=O)[nH]c(=O)[nH]1	0.0304	-15.6	-8.7	-0.0852	-18.0	nt	nt	nt	nt	nt	nt
Cc1ccsc1C(=O)Nc1nnc(-c2ccco2)o1	nt	1.8	87.7*	nt	-12.7	0.0135*	0.0257*	0.0323	0.0147*	0.0303*	0.0107*
OCCN1CCN(CC(O)COCC2COc3ccccc3O2)CC1 (configuration not stated)	0.127	-21.3	-4.6	0.428	-7.0	nt	nt	nt	nt	nt	nt
SMILES	ROMK mod	WT yeast gro inh	L major viab	Cl transport mod	m-calpain inh	KCC2 secondary	KCC2 bumet counter	KCC2 secondary2	HEK counter1	KCC2 retest ouab	HEK293 Tl flux2
CN(C)/C=C1\NC(=S)N(c2ccccc2)C1=O	nt	-10.4	-0.4	1.01	-7.0	nt	nt	nt	nt	nt	nt
Cc1ccc(SCC(=O)N=C2NC(=O)CS2)cc1	0.325	-16.1	-12.7	-0.0244	10.4	nt	nt	nt	nt	nt	nt
Cc1ccc2nc(NC3=NCN(Cc4ccco4)CN3)nc(C)c2c1	nt	2.3	nt	nt	nt	nt	nt	nt	nt	nt	nt
COc1ccc(CCCc2nnc(SCc3nc4ccccc4c(=O)[nH]3)n2C)c(C)c1	nt	nt	nt	-0.951	21.1	nt	nt	nt	nt	nt	nt
Cc1ccc(/C(O)=C2\C(=O)C(=O)N(Cc3cccnc3)C2c2ccccc2[N+](=O)[O-])cc1 (configuration not stated)	0.262	-8.6	-10.1	-0.658	19.2	nt	nt	nt	nt	nt	nt
CCCC(=O)N1CC(=O)Nc2ccc(F)cc2C1c1ccccc1 (configuration not stated)	nt	7.4	33.1	0.363	17.1	nt	nt	nt	nt	nt	nt
O=[N+]([O-])c1ccc(C[n+]2cc(-c3ccc(Cl)c(Cl)c3)n3c2CCCCC3)cc1	nt	nt	nt	-0.813	20.8	nt	nt	nt	nt	nt	nt
COc1ccc(/C=C/C(=O)O)cc1S(=O)(=O)NCC1CCCO1 (configuration not stated)	nt	nt	nt	0.741	-0.4	nt	nt	nt	nt	nt	nt
O=C(N/N=C/C1=C(N2CCOCC2)C(=C\c2ccccc2)/CC1)Nc1ccccc1	nt	-11.7	6.3	-0.888	2.7	nt	nt	nt	nt	nt	nt
CC(C)OCCCNC(=O)CCC(=O)NNc1nc2ccccc2c2nc(-c3ccccc3)nn12	1.36	-1.9	8.3	1.64	-22.1	nt	nt	nt	nt	nt	nt
COc1cc2c(cc1NC(=O)CSc1ccccn1)oc1ccccc12	0.332	8.0	-4.8	-4.83*	13.6	0.00796	0.00592	0.0284	0.00702	0.019	0.00855
